PubChem BioAssay (NCATS)
Records with an inconclusive call do not appear. The source made the active and inactive calls. The call rests on the fitted dose curve; in most records, active means well fitted cell-killing curve with a large enough effect; inconclusive means small, poorly fitted or top-dose-only effect, or effect the other way; inactive means no such curve, though single readings can be large or run the other way.

Test: Quantitative High-Throughput drug screen in 47 multiple myeloma cell lines against the NCATS MIPE library collection: KMS20_JCRB cell viability assay (AID 1918973); further: nearly all actives have a fitted effect of over 45% in size
Details: CellTiter-Glo ATP, 48 h; series mostly up to 45.8 µM
Description: PI: Beverly A. Mock Ph.D.
Laboratory of Cancer Biology and Genetics,
Center for Cancer Research, National Cancer Institute,
National Institute of Health, Bethesda, Maryland
Drug resistance and disease progression are common in multiple myeloma (MM) patients, underscoring the need for new therapeutic combinations. […] We hypothesized that effective combinations would reduce MYC expression and enhance p16 activity. […] These preclinical data identify potentially useful drug combinations for evaluation in drug-resistant MM and reveal potential mechanisms of combined drug sensitivity.
Described herein is the primary MIPE qHTS used to cherrypick compounds. Validated compounds were then further tested for potential synergistic activiy.
[1] Peat TJ, Gaikwad SM, Dubois W, Gyabaah-Kessie N, Zhang S, Gorjifard S, Phyo Z, Andres M, Hughitt VK, Simpson RM, Miller MA, Girvin AT, Taylor A, Williams D, D'Antonio N, Zhang Y, Rajagopalan A, Flietner E, Wilson K, Zhang X, Shinn P, Klumpp-Thomas C, McKnight C, Itkin Z, Chen L, Kazandijian D, Zhang J, Michalowski AM, Simmons JK, Keats J, Thomas CJ, Mock BA. Drug combinations identified by high-throughput screening promote cell cycle transition and upregulate Smad pathways in myeloma. Cancer Lett. 2023 Aug 1;568:216284. doi: 10.1016/j.canlet.2023.216284. Epub 2023 Jun 24. PMID: 37356470; PMCID: PMC10408729.
SEQUENCE No. (e.g., 1, 2, 3, etc.); […] (e.g., Cells, Incubation, Reagent, etc.); VALUE and DESCRIPTION.
1; Cells; 5 uL; white, solid bottom 1536-well Greiner assay plate.
2; Compounds; 23 nL; Kalypsis pin tool (Wako USA) equipped with a 1536-well pin head to transfer to the assay plates.
3; Incubation; 48 hours; 37C incubation.
4; Reagent;5uL; CellTiter Glo (Promega).
5; Detector; 425V; Luminescence; Viewlux PerkinElmer.
NOTES (numbers refer to Sequence numbers above)
1. The cell-based screening methods employed in this study were like those previously published. Briefly, the corresponding myeloma cell lines were screened in 1,536-well plates with 500 cells, 5-uL per well for inhibition of cell viability (assessed by measuring ATP levels with CellTiterGlo).
2. NCATS MIPE 4.0 library of approved and investigational drugs were added using the Kalypsis pin tool. Wells treated with DMSO only for 100% viability and media only wells for 0% viability were used as controls.
3. The assay plates were covered and incubated for 48 hours in a 37C, 5% CO2 incubator with controlled humidity.
4. After 48 hours, CellTilter-GloTM luminescent substrate mix (Promega) reagent was added to the assay plate and plates we incubated for 5 min at room temperature.
5. Signal was measured as median relative luminescence units on a ViewLux (PerkinElmer) multiplate reader.
[1] Heske CM, Davis MI, Baumgart JT, Wilson K, Gormally MV, Chen L, Zhang X, Ceribelli M, Duveau DY, Guha R, Ferrer M, Arnaldez FI, Ji J, Tran HL, Zhang Y, Mendoza A, Helman LJ, Thomas CJ. Matrix Screen Identifies Synergistic Combination of PARP Inhibitors and Nicotinamide Phosphoribosyltransferase (NAMPT) Inhibitors in Ewing Sarcoma. Clin Cancer Res. 2017 Dec 1;23(23):7301-7311. doi: 10.1158/1078-0432.CCR-17-1121. Epub 2017 Sep 12. PMID: 28899971; PMCID: PMC6636827.
Potency means the concentration at half of the fitted maximal effect.

Row | SMILES | Potency
1 | Cc1cnc(Nc2cccc(CN3CCOCC3)c2)nc1Nc1cccc(S(=O)(=O)NC(C)(C)C)c1 | 2.96 µM (active)
2 | CNC(=O)[C@H](Cc1ccccc1)NC(=O)[C@H](CC(C)C)[C@H](CSc1cccs1)C(=O)NO | inactive
3 | COc1c(C)c2c(c(O)c1CC=C(C)CCC(=O)OCCN1CCOCC1)C(=O)OC2 | inactive
4 | CCC=CC[C@H]1C(=O)CC[C@@H]1CC(=O)OC | inactive
5 | CC1(C)CC(=O)c2c(C(F)(F)F)nn(-c3ccc(C(N)=O)c(NC4CCC(O)CC4)c3)c2C1 (stereo not given) | 0.0935 µM (active)
6 | C[C@H]1[C@H](O)O[C@@H]2O[C@@]3(C)CC[C@@H]4[C@H](C)CC[C@@H]1[C@@]24OO3 | 14.8 µM (active)
7 | Cc1cccc2c1CC[C@H](CN1CCC(c3c(Cl)cccc3Cl)CC1)C[C@@H]2O | 20.9 µM (active)
8 | Cc1cc(C(C)Nc2ccccc2)c2nc(N3CCOCC3)cc(=O)n2c1 (stereo not given) | 10.5 µM (active)
9 | CCC(C)SSc1ncc[nH]1 (stereo not given) | 5.26 µM (active)
10 | CCCCCCCCCCCCCC(=O)N[C@H](CO)[C@H](O)c1ccc([N+](=O)[O-])cc1 | 23.5 µM (active)
11 | O=C(NC[C@H](O)CO)c1ccncc1Nc1ccc(I)cc1F | 0.0526 µM (active)
12 | CC[C@H]1OC(=O)[C@H](C)[C@@H](O[C@H]2C[C@@](C)(OC)[C@@H](O)[C@H](C)O2)[C@H](C)[C@@H](O[C@@H]2O[C@H](C)C[C@H](N(C)C)[C@H]2O)[C@](C)(O)C[C@H](C)C(=NOCOCCOC)[C@H](C)[C@@H](O)[C@]1(C)O | inactive
13 | CCOC(=O)N1CCN([N+]([O-])=NOc2cc(ON=[N+]([O-])N3CCN(C(=O)OCC)CC3)c([N+](=O)[O-])cc2[N+](=O)[O-])CC1 | 2.64 µM (active)
14 | CC1(C)OC2CC3C4CC(F)C5=CC(=O)C=CC5(C)C4C(O)CC3(C)[C@]2(C(=O)CO)O1 (stereo not given in full) | inactive
15 | C[C@@]1(C(=O)Nc2ccc(F)nc2)CCCN1c1nc(Nc2cc(C3CC3)[nH]n2)c2cccn2n1 | 0.0743 µM (active)
16 | Cn1cnc(-c2cc3nccc(Oc4ccc(NC(=S)NC(=O)Cc5ccccc5)cc4F)c3s2)c1 | 13.2 µM (active)
17 | N#CC(c1ccc(Cl)cc1)c1c(Cl)cc(-n2ncc(=O)[nH]c2=O)cc1Cl (stereo not given) | 3.72 µM (active)
18 | COc1ccc(C=CC(=O)Nc2ccccc2C(=O)O)cc1OC | 11.8 µM (active)
19 | CN(C)CCOc1ccc(-c2nc(-c3ccc4c(c3)CCC4=NO)c(-c3ccncc3)[nH]2)cc1 | 6.62 µM (active)
20 | Cc1ccc2c(c1)C(=O)[C@]1(O)CCN(c3ccccc3)C1=N2 | 2.96 µM (active)

Row | SMILES | Potency
21 | CC(=O)OCC(=O)[C@@]12OC(C)(C)O[C@H]1C[C@H]1[C@@H]3C[C@H](F)C4=CC(=O)C=C[C@]4(C)[C@@]3(F)[C@@H](O)C[C@@]12C | inactive
22 | CC(=O)NCCC(=O)N[C@@H](CCC(N)=O)C(=O)N[C@@H](CO)C(=O)N[C@@H](CCC(N)=O)C(=O)N[C@@H](CCC(N)=O)C(=O)N[C@H](C(=O)N[C@@H](Cc1ccccc1)C(=O)N[C@]1(C)CCCCCCC=CCCC[C@@](C)(C(=O)N[C@@H](CCC(N)=O)C(=O)N[C@@H](CC(N)=O)C(N)=O)NC(=O)[C@H](CC(C)C)NC(=O)[C@H](CC(C)C)NC(=O)[C@@H](CCCNC(=N)N)NC(=O)[C@H](Cc2c[nH]c3ccccc23)NC(=O)[C@H](CC(C)C)NC(=O)[C@H](CC(N)=O)NC1=O)[C@H](C)O | 18.7 µM (active)
23 | CC(C)n1c(C=C[C@H](O)C[C@H](O)CC(=O)O)c(-c2ccc(F)cc2)c2ccccc21 | 20.9 µM (active)
24 | CN1C(=O)C(Cc2c[nH]c3ccccc23)NC1=S (stereo not given) | inactive
25 | O=C(CC12CC3CC(CC(C3)C1)C2)Nc1cccc2nc(NCCNCCO)ccc12 | 6.62 µM (active)
26 | NC(=O)c1noc([C@H](CCCC2CCCCC2)CC(=O)NO)n1 | 18.7 µM (active)
27 | Cc1ccc2c(=O)c3cccc(CC(=O)O)c3oc2c1C | 33.2 µM (active)
28 | COc1cc2ncn(-c3cc(OCc4ccccc4S(C)(=O)=O)c(C#N)s3)c2cc1OC | inactive
29 | CC[C@H](C)n1cc(C)c2c(C(=O)NCc3c(C)cc(C)[nH]c3=O)cc(-c3ccc(N4CCNCC4)nc3)cc21 | 18.7 µM (active)
30 | Oc1cc(O)cc(C=Cc2ccc(O)c(O)c2)c1 | 2.96 µM (active)
31 | CSc1cccc(Nc2ncc3cc(-c4c(Cl)cccc4Cl)c(=O)n(C)c3n2)c1 | 0.0105 µM (active)
32 | NC(=O)c1ncn([C@@H]2O[C@H](CO)[C@@H](O)[C@@H]2O)n1 | inactive
33 | CCCCC(F)(F)[C@@]1(O)CC[C@H]2[C@H](CC(=O)[C@@H]2CCCCCCC(=O)O)O1 | 0.418 µM (active)
34 | CCCCN(CCCC)CC(O)c1cc(Cl)cc2c1-c1ccc(Cl)cc1C2=Cc1ccc(Cl)cc1 (stereo not given) | 11.8 µM (active)
35 | C[C@H]1COC2=C1C(=O)C(=O)c1c2ccc2c1CCCC2(C)C | 10.5 µM (active)
36 | O=C(Nc1ccc(OC(F)(F)F)cc1)c1sccc1NCc1ccnc2ccccc12 | 3.72 µM (active)
37 | COc1ccc2c(c1)c(C1=C(c3c[nH]c4ccccc34)C(=O)NC1=O)cn2CCCN(C)C | 14.8 µM (active)
38 | CNC1CCC(N(Cc2cccc(-c3ccncc3)c2)C(=O)c2sc3ccccc3c2Cl)CC1 (stereo not given) | 5.26 µM (active)
39 | C[C@@H]1C[C@H]2[C@@H]3CCC4=CC(=O)C=C[C@]4(C)[C@@]3(F)[C@@H](O)C[C@]2(C)[C@@]1(O)C(=O)CO | 0.418 µM (active)
40 | Cc1[nH]c(C=C2C(=O)Nc3ccc(S(=O)(=O)N(C)c4cccc(Cl)c4)cc32)c(C)c1C(=O)N1CCN(C)CC1 | 5.26 µM (active)
